# Source: PubChem BioAssay
# Most compounds without a hit are left out; they make up all but 2.4% or so of the library.
# POLI inh: qHTS for Inhibitors of Polymerase Iota; DNA polymerase iota (Homo sapiens), Q9UNA4; Pol iota fluorescent replication assay, 10 min; Potency, µM (doses to about 115 µM), for the others: at the top dose activity, negative = inhibition, most hits filed as inhibitors; hit rate 1% among 390,000
#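 Fluorescent replication assay read twice, at 0 min and 10 min after adding 50 nM (final) substrate. Enzyme (10 nM) and compounds were first incubated 15 min at room temperature; enzyme-free buffer wells were negative controls.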
# WRN inhibitor: qHTS for Inhibitors of WRN Helicase; Bifunctional 3'-5' exonuclease/ATP-dependent helicase WRN (Homo sapiens), Q14191; WRN helicase unwinding, fluorescent forked duplex, kinetic; Potency, µM (doses to about 114 µM), for the others: at the highest dose activity change, negative = inhibition, usual class: inhibitors; hit rate 0.46% among 360,000; note: % is set by controls: 0 for no effect and ±100 for the full control effect; nearly all actives have a fitted effect of over 55% in size
#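 Screening of the MLSMR collection measured strand separation of a quenched forked DNA duplex (100 nM) by 20 nM WRN with 2 mM ATP, all final. Compounds were preincubated with enzyme 15 min at room temperature.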
# Pol eta inh-1: qHTS for Inhibitors of Polymerase Eta; DNA polymerase eta (Homo sapiens), Q9Y253; recombinant Pol eta, fluorescent DNA replication assay; Potency, µM (highest dose often 114 µM), for the others: top-dose activity change, negative = inhibition, most hits filed as inhibitors; hit rate 1.2% among 390,000; AID 588591, 2011; note: % is set by controls: 0 for no effect and ±100 for the full control effect
# Target sequence (Q9Y253 whole entry, looked up): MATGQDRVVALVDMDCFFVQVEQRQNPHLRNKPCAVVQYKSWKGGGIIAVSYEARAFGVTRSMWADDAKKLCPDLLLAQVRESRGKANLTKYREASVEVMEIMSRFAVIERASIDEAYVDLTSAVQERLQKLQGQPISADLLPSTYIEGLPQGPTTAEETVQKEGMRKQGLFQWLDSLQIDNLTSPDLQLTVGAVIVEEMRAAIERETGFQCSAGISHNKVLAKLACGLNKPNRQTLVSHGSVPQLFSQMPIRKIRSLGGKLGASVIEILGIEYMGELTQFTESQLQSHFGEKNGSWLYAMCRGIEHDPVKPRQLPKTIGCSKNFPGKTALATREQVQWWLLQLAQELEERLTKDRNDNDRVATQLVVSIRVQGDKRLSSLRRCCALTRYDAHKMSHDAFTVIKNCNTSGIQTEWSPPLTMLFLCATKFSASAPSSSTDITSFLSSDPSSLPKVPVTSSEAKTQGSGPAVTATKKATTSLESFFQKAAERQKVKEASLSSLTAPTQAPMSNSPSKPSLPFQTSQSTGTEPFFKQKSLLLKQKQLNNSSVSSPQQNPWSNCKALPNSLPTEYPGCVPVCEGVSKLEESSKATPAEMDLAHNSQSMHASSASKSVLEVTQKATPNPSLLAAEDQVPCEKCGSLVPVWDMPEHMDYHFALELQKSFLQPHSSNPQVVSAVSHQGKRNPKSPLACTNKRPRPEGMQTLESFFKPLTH
#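 Fluorescent replication assay: 50 nM final substrate added after a 15 min room-temperature compound preincubation with 10 nM enzyme. Signal taken at 0 min and again at 10 min.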
# Pol kappa inh-1: qHTS for Inhibitors of Polymerase Kappa; purified Pol kappa, fluorescent DNA synthesis assay, 10 min; Potency, µM (doses to about 107 µM), inactives show at the highest dose activity, negative = inhibition, usual class: inhibitors; hit rate 0.53% among 400,000; note: % is set by controls: 0 for no effect and ±100 for the full control effect
#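 Readout: fluorescence, taken kinetically at 0 and 10 min. Conditions: 10 nM Pol kappa, 15 min RT compound preincubation, 50 nM substrate final. Controls: enzyme-free buffer wells.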
# FEN1 inh: qHTS Assay for the Inhibitors of Human Flap endonuclease 1 (FEN1); P39748; Recombinant FEN1 flap cleavage, fluorescence, 15 min; Potency, µM (titrated, usually from 114 µM), without a hit: top-dose activity change, negative = inhibition, actives largely listed as inhibitors; hit rate 0.35% among 390,000; AID 588795, 2011; note: % is set by controls: 0 for no effect and ±100 for the full control effect; nearly all actives have a fitted effect of over 65% in size
#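 FEN1 at 10 nM, compound pretreatment for 15 min (room temperature), 50 nM final substrate to initiate; endpoint reads at 0 and 15 min; DMSO-only plates used as vehicle background.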
# POLB inh: qHTS Assay for Inhibitors of DNA Polymerase Beta. P06746. Pol beta primer extension/strand displacement, fluorescence kinetic. Potency, µM (doses to about 114 µM), inactives show at the highest dose activity change, negative = inhibition, actives largely listed as inhibitors. hit rate 1.3% among 340,000; note: % is set by controls: 0 for no effect and ±100 for the full control effect
#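 Homogeneous kinetic assay of primer extension and strand displacement by 10 nM Pol beta, preincubated 15 min at room temperature with compound before 50 nM substrate (final) was added. Read at 0 and 10 min; four-parameter Hill fit.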
# PGK validate: qHTS for inhibitors of Phosphogylcerate Kinase: Hit Validation Screen | shares compounds with Pol kappa inh-1 | TbPGK coupled GAPDH assay, Kinase-Glo luminescence | Potency, µM (titrated, usually from 57.5 µM), without a hit: top-dose activity change, negative = inhibition, most hits filed as inhibitors | hit rate 79% among 500; note: % is set by controls: 0 for no effect and ±100 for the full control effect; nearly all actives have a fitted effect of over 65% in size
# POLI cherry-pick: qHTS for Inhibitors of Polymerase Iota: Confirmatory Assay for Cherry-picked Compounds; shares compounds with Pol kappa inh-1; Pol iota primer extension, TAMRA/BHQ fluorescence; Potency, µM, actives largely listed as inhibitors; hit rate 77% among 1,500
# Pol kappa inh-2: qHTS for Inhibitors of Polymerase Kappa: Confirmatory Assay for Cherry-picked Compounds | shares compounds with Pol eta inh-1 | purified Pol-kappa, fluorescent strand-displacement substrate | Potency, µM, usual class: inhibitors | hit rate 76% among 920
# Pol eta inh-2: qHTS for Inhibitors of Polymerase Eta: Confirmatory Assay for Cherry-picked Compounds. hit rate 64% among 2,600. Pol eta primer extension, TAMRA/BHQ fluorescence, 10 min. shares compounds with Pol eta inh-1. Potency, µM, actives largely listed as inhibitors
# * hit, by the source's call; ? = inconclusive; · = no result shown; [ ] = another dose, or the depositor's remark. Calls come from the whole dose curve; as a rule, active = well fitted curve in the direction sought with a large enough effect; inconclusive = small, poorly fitted or top-dose-only effect, or another doubt; inactive = no such curve, though single readings can be large; an effect the other way counts as inactive or inconclusive. Potency is the fitted concentration of half-maximal effect.
SMILES,POLI inh,WRN inhibitor,Pol eta inh-1,Pol kappa inh-1,FEN1 inh,POLB inh,POLI cherry-pick,Pol eta inh-2,others
O=C1NN(c2cccc(Br)c2)C(=O)/C1=C/c1ccc(-c2cc([N+](=O)[O-])ccc2O)o1,?,?,10µM*,79.4µM*,?,?,·,30.1*,
CCn1c(CSc2nc3ccccc3[nH]2)nc2cc(C(=O)O)ccc21,?,-16.1%[57.1 µM],-4.7%,-15.9%,-11.9%,-6.2%,·,·,
Nc1c(Cl)cc(C=O)cc1Cl,23.1%,·,·,-11.5%,-1.8%,·,·,·,
CCCN(C(=O)c1cccs1)c1c(N)n(Cc2ccccc2)c(=O)[nH]c1=O,12.2%,-6.0%,2.1%,4.9%,16.0%,·,·,·,
COc1ccc(CNC(=O)COC(=O)C(CCSC)NC(=O)c2ccco2)cc1OC (stereo unspecified),34.9%,13.0%,-1.2%,8.7%,-2.8%,·,·,·,
COc1ccccc1NC(=O)COC(=O)c1cc2c(s1)CCC2,31.6µM*,?,20µM*,?,1.4%,·,75.2*,75.7*,Pol kappa inh-2=?
CN(C)CCCN(C(=O)c1ccc([N+](=O)[O-])s1)c1nc2cc3c(cc2s1)OCCO3,-1.4%,4.6%,-11.1%,-1.8%,-22.5%,?,·,·,
NC(=O)c1ccc(-n2nnnc2SCC(=O)c2ccc(O)c(O)c2)cc1,14.1µM*,35.5µM*,10µM*,25.1µM*,-12.8%,10µM*,·,42.6*,
COc1ccc(NC(=O)C2CCN(S(=O)(=O)c3c(C)noc3/C=C/c3ccco3)CC2)cc1,?,·,31.6µM*,?,5.9%,25.1µM*,23.8*,26.9*,PGK validate=10.3µM*;Pol kappa inh-2=11.9*
COc1cccc(C(=O)OCC(=O)Nc2sc3c(c2C(N)=O)CCC3)c1O,20µM*,?,22.4µM*,79.4µM*,?,·,42.3*,30.1*,Pol kappa inh-2=26.7*
O=C(CN1C(=O)c2ccccc2S1(=O)=O)Nc1cc(S(=O)(=O)N2CCOCC2)ccc1N1CCOCC1,-5.0%,·,·,-12.7%,10.8%,·,·,·,
COc1ccc(-c2cnnc(N/N=C/c3ccc(O)c(O)c3)n2)cc1,8.91µM*,?,20µM*,25.1µM*,?,3.55µM*,47.4*,30.1*,
COc1ccc2[nH]c(C(=O)N/N=C/c3ccc(O)cc3O)cc2c1,-29.5%,-27.3%,?,?,?,?,·,·,
O=C(O)COc1ccc(OCCNC[C@H](O)COc2ccccc2)cc1,·,·,·,-0.5%[19.4 µM],·,·,·,·,
O=C(N/N=C/c1cn(Cc2ccccc2)c2ccccc12)c1cc(O)cc(O)c1,?,-18.7%[11.6 µM],44.7µM*,?,-14.1%,31.6µM*,33.6*,30.1*,Pol kappa inh-2=18.9*
C=C[C@@H]1c2cc(C)ccc2N(S(=O)(=O)c2ccc(C)cc2)[C@H](c2ccc(C(=O)OC)cc2)C1(C#N)C#N,11.7%,·,·,-4.3%,12.6%,·,·,·,
O=C(N/N=C/c1ccco1)c1cc(-c2ccc(Cl)s2)[nH]n1,?,-16.1%,-8.5%,-29.5%,-15.5%,?,·,·,
CN(C)c1ccc(-c2ccc3c(=O)c4ccccc4n(C)c3c2)cn1,?,-17.9%[11.6 µM],20µM*,-5.7%,-12.7%,?,?,?,
c1ccn2cc(-c3ccc4c(c3)OCCO4)nc2c1,?,-11.3%,-8.2%,-5.3%,-15.1%,5.1%,·,·,PGK validate=?
COC(=O)\C(C(C)=O)=C(/C=C/C=C/C=C/N(C)C)N(C)C,3.98µM*,21.2µM*,2.82µM*,22.4µM*,?,10µM*,15*,6.01*,PGK validate=4.11µM*;Pol kappa inh-2=5.32*
CC(/C=C/c1ccc(Cl)o1)=C\C(=O)O,?,-29.2%[57.1 µM],22.4µM*,-25.6%,3.7%,31.6µM*,·,47.8*,
CN(C)c1ccc(/C=[N+]2\C(=O)CC(=O)NC2=O)cc1,17.5%,·,·,-3.4%,-5.3%,·,·,·,
CC1CCN2c3ccccc3CC3(C(=O)OC(C)(C)OC3=O)C2C1 (stereo unspecified),?,·,·,0.0%,-11.0%,·,·,·,
O=C1/C(=C/c2ccsc2)CC/C1=C\c1cccs1,·,·,·,-2.5%[60.1 µM],·,·,·,·,
O=C(Nc1ccc(-c2nc3ccc(NC(=O)c4cccs4)cc3[nH]2)cc1)c1cccs1,20µM*,-22.9%[57.1 µM],?,?,?,10µM*,37.7*,67.5*,
SMILES,POLI inh,WRN inhibitor,Pol eta inh-1,Pol kappa inh-1,FEN1 inh,POLB inh,POLI cherry-pick,Pol eta inh-2,others
CCN(CC)CCn1c2c(c(SCC(=O)Nc3cccc(C(F)(F)F)c3)nc1=O)CCC2,?,·,-18.0%,-7.2%[60.1 µM],15.8%,4.3%,·,·,
C=CCc1cccc2cc(C(=O)Nc3ccc(CC(=O)O)cc3)c(=O)oc12,?,-8.2%[11.6 µM],35.5µM*,?,?,22.4µM*,?,67.5*,
O=C1CCC[C@@H]2C[C@@]3(C[C@@H]4CCN1[C@H]24)Nc1ccccc1NC3=NC1CCCCC1,7.7%,·,·,-4.6%,-4.3%,·,·,·,
COc1ccc(CCNC(=O)CCn2c(=O)c3ccccc3n(Cc3ccccc3C)c2=O)cc1OC,-14.5%,·,-9.6%,-0.2%,10.8%,?,·,·,
CC(C)(CS(=O)(=O)[O-])NC(=O)CC[N+](C)(C)CCO,1.41µM*,7.94µM*,0.794µM*,22.4µM*,39.8µM*,2µM*,·,8.49*,PGK validate=3.26µM*
COc1ccc(-c2ccc3c(c2)S(=O)(=O)c2cccc(C(=O)NCc4ccccc4Cl)c2C3=O)cc1OC,10µM*,-31.7%[11.6 µM],?,-1.9%,?,·,16.8*,26.9*,
COCC(=O)OC1CCn2c1nc1c2C(=O)C(C)=C(NC(C)=O)C1=O (stereo unspecified),4.47µM*,-24.5%,3.98µM*,-31.7%,-22.4%,·,16.8*,30.1*,
CCC(=O)N1CCc2cc(Br)cc(S(=O)(=O)CCC(=O)N3CCN(c4ccccc4OC)CC3)c21,-5.4%,·,-1.1%,-3.6%,17.2%,14.4%,·,·,
COc1ccc2c(c1)c(=O)oc1cc(OCC(=O)N3CCc4ccccc4C3)ccc12,?,?,89.1µM*,?,-8.8%,11.2µM*,33.6*,75.7*,PGK validate=3.26µM*;Pol kappa inh-2=8.44*
